Laboratory results: PubChem BioAssay AID1159580 (chemical genetic matrix, 2015)
Among all 5,500 compounds or so, about 2,000 (36%) were called active. Another 18% or so got no clear call; they are omitted. No stated cut-off is given here; in the data, active means normalized growth mostly below about 0.91 (no sharp cut-off); inconclusive means no clear call, values can overlap the other calls; inactive means mostly above about 0.92. This is one part of the list.

Experiment: chemical genetic growth profiling, strain panel (AID 1159580);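 further: tested at 20 µM; growth read once vehicle control cultures reached saturation at 30 °C; 1 = growth at the plate median or of vehicle wells; lower values mean less growth of the strain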
Conditions: S. cerevisiae deletion strains, growth OD

Measured: normalized growth

COc1ccc(C(=O)c2ccccc2)c(O)c1O
active: locus YKR001C, strain vps1, hits give low values 0.781 | locus YLR262C, strain YPT6 (second series), hits give low values 0.843 | locus YLR418C, strain cdc73, hits give low values 0.825 | locus YMR058W, strain fet3, hits give low values 0.897 | locus YNL271C, strain bni1, hits give low values 0.908 | locus YNL307C, strain MCK1, hits give low values 0.906 | locus YNR052C, strain pop2, hits give low values 0.896 | locus YPR163C, strain tif3, hits give low values 0.813 | locus YPR167C, strain met16, hits give low values 0.919
inactive: locus YJL168C, strain set2, hits give low values 0.96 | locus YJL187C, strain SWE1 (second series), hits give low values 0.885 | locus YJL187C, strain SWE1, hits give low values 0.971 | locus YJR043C, strain POL32, hits give low values 0.942 | locus YKL009W, strain mrt4, hits give low values 0.933 | locus YKL068W, hits give low values 0.957 | locus YKL085W, strain MDH1 (second series), hits give low values 0.963 | locus YKL085W, strain MDH1, hits give low values 0.963 | locus YKL160W, strain elf1, hits give low values 0.971 | locus YKR026C, strain gcn3, hits give low values 0.964 | locus YKR091W, strain srl3, hits give low values 0.978 | locus YLL001W, strain dnm1, hits give low values 0.974 | locus YLL026W, hits give low values 0.988 | locus YLL041C, strain sdh2, hits give low values 0.957 | locus YLR027C, strain aat2, hits give low values 0.975 | locus YLR039C, strain RIC1, hits give low values 0.788 | locus YLR058C, strain SHM2, hits give low values 0.933 | locus YLR102C, strain apc9, hits give low values 0.974 | locus YLR221C, strain rsa3, hits give low values 0.98 | locus YLR258W, strain gsy2, hits give low values 0.97 | locus YLR262C, strain YPT6, hits give low values 0.824 | locus YLR268W, strain sec22, hits give low values 0.907 | locus YLR320W, strain mms22, hits give low values 0.936 | locus YLR330W, strain CHS5, hits give low values 0.947 | locus YLR342W, strain FKS1 (second series), hits give low values 0.851 | locus YLR342W, strain FKS1, hits give low values 0.977 | locus YLR357W, strain rsc2, hits give low values 0.885 | locus YLR370C, strain arc18, hits give low values 0.975 | locus YLR371W, strain rom2, hits give low values 0.948 | locus YLR384C, strain iki3, hits give low values 0.968 | locus YML016C, strain PPZ1, hits give low values 0.979 | locus YML032C, strain rad52, hits give low values 0.926 | locus YML120C, strain ndi1, hits give low values 0.967 | locus YML124C, strain tub3, hits give low values 0.957 | locus YMR078C, strain ctf18, hits give low values 0.931 | locus YMR125W, strain sto1, hits give low values 0.97 | locus YMR129W, hits give low values 0.973 | locus YMR205C, strain PFK2, hits give low values 0.991 | locus YMR223W, strain ubp8, hits give low values 0.909 | locus YMR231W, strain pep5, hits give low values 0.973 | locus YMR307W, strain GAS1, hits give low values 0.983 | locus YNL067W, strain RPL9B, hits give low values 0.918 | locus YNL071W, strain lat1, hits give low values 0.971 | locus YNL153C, strain GIM3, hits give low values 0.906 | locus YNL209W, strain ssb2, hits give low values 0.965 | locus YNL233W, strain BNI4, hits give low values 0.895 | locus YNL248C, strain rpa49, hits give low values 0.984 | locus YNL250W, strain rad50, hits give low values 0.9 | locus YNL298W, strain CLA4, hits give low values 0.965 | locus YNL322C, strain KRE1 (second series), hits give low values 0.978 | locus YNR049C, strain mso1, hits give low values 0.983 | locus YOL006C, strain TOP1, hits give low values 0.69 | locus YOL012C, strain htz1 0.47 | locus YOL147C, strain pex11, hits give low values 0.963 | locus YOR001W, strain rrp6, hits give low values 0.955 | locus YOR061W, strain CKA2, hits give low values 0.989 | locus YOR069W, strain VPS5, hits give low values 0.948 | locus YOR070C, strain gyp1, hits give low values 0.975 | locus YOR080W, strain dia2, hits give low values 0.989 | locus YOR083W, strain WHI5, hits give low values 0.953 | locus YOR106W, strain vam3, hits give low values 0.932 | locus YOR136W, strain idh2, hits give low values 0.952 | locus YOR144C, strain elg1, hits give low values 0.971 | locus YOR184W, strain ser1, hits give low values 0.996 | locus YOR265W, strain rbl2, hits give low values 0.973 | locus YOR270C, strain vph1, hits give low values 0.854 | locus YOR290C, strain snf2, hits give low values 0.929 | locus YOR316C, strain cot1, hits give low values 0.948 | locus YPL051W, strain arl3, hits give low values 0.936 | locus YPL078C, strain atp4, hits give low values 0.975 | locus YPL106C, strain sse1, hits give low values 0.901 | locus YPL240C, strain hsp82, hits give low values 0.954 | locus YPL241C, strain CIN2, hits give low values 0.977 | locus YPR119W, strain clb2, hits give low values 0.947 | locus YPR141C, strain kar3, hits give low values 0.923 | strain wtn01, hits give low values 0.971
